According to article PMC11006913:
Substitutions are numbered along the chain they refer to.

Columns and labels:
Test in all cases: PBM; 200 nM protein, PBS
Settings in all cases: dsDNA, one strand shown
HOXB4 [1] = target: HOXB4 (Homo sapiens, UniProt P17483 148-234)
HOXA4 [2] = target: HOXA4 (Homo sapiens, UniProt Q00056 201-287, W262R)
HOXA4 [3] = target: HOXA4 (Homo sapiens, UniProt Q00056 201-287, R217L)
HOXB4 [4] = target: HOXB4 (Homo sapiens, UniProt P17483 148-234, V174I)
HOXA4 [5] = target: HOXA4 (Homo sapiens, UniProt Q00056 201-287)
HOXA4 [6] = target: HOXA4 (Homo sapiens, UniProt Q00056 201-287, W262F)
HOXB6 [7] = target: HOXB6 (Homo sapiens, UniProt P17509 132-218, K202E)
HOXA2 [8] = target: HOXA2 (Homo sapiens, UniProt O43364 129-215, R185T)
HOXA2 [9] = target: HOXA2 (Homo sapiens, UniProt O43364 129-215, R185K)
PROP1 [10] = target: PROP1 (Homo sapiens, UniProt O75360 56-141)
PROP1 [11] = target: PROP1 (Homo sapiens, UniProt O75360 56-141, R99H)
VAX1 [12] = target: VAX1 (Homo sapiens, UniProt Q5SQQ9 86-172)
PROP1 [13] = target: PROP1 (Homo sapiens, UniProt O75360 56-141, F88S)
VAX1 [14] = target: VAX1 (Homo sapiens, UniProt Q5SQQ9 86-172, T142I)
HOXA2 [15] = target: HOXA2 (Homo sapiens, UniProt O43364 129-215, Y150S)
HOXA2 [16] = target: HOXA2 (Homo sapiens, UniProt O43364 129-215)
VAX1 [17] = target: VAX1 (Homo sapiens, UniProt Q5SQQ9 86-172, K157R)
HOXC9 [18] = target: HOXC9 (Homo sapiens, UniProt P31274 178-260, K195R)
HOXC9 [19] = target: HOXC9 (Homo sapiens, UniProt P31274 178-260)
HOXC9 [20] = target: HOXC9 (Homo sapiens, UniProt P31274 178-260, R193K)
HOXC9 [21] = target: HOXC9 (Homo sapiens, UniProt P31274 178-260, R222W)
HOXB6 [22] = target: HOXB6 (Homo sapiens, UniProt P17509 132-218)
ALX4 [23] = target: ALX4 (Homo sapiens, UniProt Q9H161 200-286)
PAX4 [24] = target: T1, PAX4 (Homo sapiens, UniProt O43316 9-242, R200K)
T1 sequence: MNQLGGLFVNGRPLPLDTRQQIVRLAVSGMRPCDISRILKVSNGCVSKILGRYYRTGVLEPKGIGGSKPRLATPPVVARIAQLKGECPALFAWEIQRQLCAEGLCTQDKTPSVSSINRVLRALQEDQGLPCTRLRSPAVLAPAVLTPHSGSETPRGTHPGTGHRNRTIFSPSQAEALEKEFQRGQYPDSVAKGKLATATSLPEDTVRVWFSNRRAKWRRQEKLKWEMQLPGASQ

PAX4 [25] = target: T2, PAX4 (Homo sapiens, UniProt O43316 9-242)
T2 sequence: T1 sequence with K192R

ALX4 [26] = target: ALX4 (Homo sapiens, UniProt Q9H161 200-286, Q225E)
PAX4 [27] = target: T3, PAX4 (Homo sapiens, UniProt O43316 9-242, R200Q)
T3 sequence: T1 sequence with K192Q

PAX4 [28] = target: T4, PAX4 (Homo sapiens, UniProt O43316 9-242, F177V)
T4 sequence: T1 sequence with F169V, K192R

PAX4 [29] = target: T5, PAX4 (Homo sapiens, UniProt O43316 9-242, R227W)
T5 sequence: T1 sequence with K192R, R219W

VAX1 (Homo sapiens, UniProt Q5SQQ9 86-172), sequence (Q5SQQ9 86-172): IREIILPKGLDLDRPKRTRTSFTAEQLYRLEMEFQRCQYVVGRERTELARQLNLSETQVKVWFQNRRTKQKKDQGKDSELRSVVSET
HOXA4 (Homo sapiens, UniProt Q00056 201-287, W262R), sequence (Q00056 201-287 W262R): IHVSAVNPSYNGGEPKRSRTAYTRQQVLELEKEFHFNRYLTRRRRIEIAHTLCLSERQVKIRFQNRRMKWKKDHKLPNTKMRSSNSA
VAX1 (Homo sapiens, UniProt Q5SQQ9 86-172, T142I), sequence (Q5SQQ9 86-172 T142I): as the sequence (Q5SQQ9 86-172) above, with T57I counted along it
HOXB4 (Homo sapiens, UniProt P17483 148-234, V174I), sequence (P17483 148-234 V174I): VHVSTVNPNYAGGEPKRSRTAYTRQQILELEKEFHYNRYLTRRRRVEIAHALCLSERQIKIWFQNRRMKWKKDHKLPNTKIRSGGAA
HOXA2 (Homo sapiens, UniProt O43364 129-215), sequence (O43364 129-215): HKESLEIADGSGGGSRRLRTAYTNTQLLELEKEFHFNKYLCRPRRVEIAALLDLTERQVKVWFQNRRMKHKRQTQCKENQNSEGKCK
HOXA4 (Homo sapiens, UniProt Q00056 201-287, W262F), sequence (Q00056 201-287 W262F): as the sequence (Q00056 201-287 W262R) above, with R62F counted along it
HOXA2 (Homo sapiens, UniProt O43364 129-215, Y150S), sequence (O43364 129-215 Y150S): as the sequence (O43364 129-215) above, with Y22S counted along it
HOXA2 (Homo sapiens, UniProt O43364 129-215, R185T), sequence (O43364 129-215 R185T): as the sequence (O43364 129-215) above, with R57T counted along it
HOXA4 (Homo sapiens, UniProt Q00056 201-287, R217L), sequence (Q00056 201-287 R217L): as the sequence (Q00056 201-287 W262R) above, with R17L, R62W counted along it
HOXA4 (Homo sapiens, UniProt Q00056 201-287), sequence (Q00056 201-287): as the sequence (Q00056 201-287 W262R) above, with R62W counted along it
VAX1 (Homo sapiens, UniProt Q5SQQ9 86-172, K157R), sequence (Q5SQQ9 86-172 K157R): as the sequence (Q5SQQ9 86-172) above, with K72R counted along it
HOXA2 (Homo sapiens, UniProt O43364 129-215, R185K), sequence (O43364 129-215 R185K): as the sequence (O43364 129-215) above, with R57K counted along it
HOXB4 (Homo sapiens, UniProt P17483 148-234), sequence (P17483 148-234): as the sequence (P17483 148-234 V174I) above, with I27V counted along it
HOXB6 (Homo sapiens, UniProt P17509 132-218, K202E), sequence (P17509 132-218 K202E): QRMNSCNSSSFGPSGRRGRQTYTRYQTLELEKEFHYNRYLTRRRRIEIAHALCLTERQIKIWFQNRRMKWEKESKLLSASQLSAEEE
HOXC9 (Homo sapiens, UniProt P31274 178-260, R193K), sequence (P31274 178-260 R193K): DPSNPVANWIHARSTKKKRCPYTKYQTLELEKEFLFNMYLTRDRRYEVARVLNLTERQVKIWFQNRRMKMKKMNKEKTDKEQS
HOXC9 (Homo sapiens, UniProt P31274 178-260, K195R), sequence (P31274 178-260 K195R): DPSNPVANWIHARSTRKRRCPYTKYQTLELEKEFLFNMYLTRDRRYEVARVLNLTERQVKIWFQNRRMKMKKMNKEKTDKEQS
HOXC9 (Homo sapiens, UniProt P31274 178-260), sequence (P31274 178-260): as the sequence (P31274 178-260 R193K) above, with K16R counted along it
PROP1 (Homo sapiens, UniProt O75360 56-141), sequence (O75360 56-141): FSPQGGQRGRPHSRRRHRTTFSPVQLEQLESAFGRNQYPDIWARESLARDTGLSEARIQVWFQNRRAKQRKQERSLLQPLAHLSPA
HOXB6 (Homo sapiens, UniProt P17509 132-218), sequence (P17509 132-218): as the sequence (P17509 132-218 K202E) above, with E71K counted along it
ALX4 (Homo sapiens, UniProt Q9H161 200-286, Q225E), sequence (Q9H161 200-286 Q225E): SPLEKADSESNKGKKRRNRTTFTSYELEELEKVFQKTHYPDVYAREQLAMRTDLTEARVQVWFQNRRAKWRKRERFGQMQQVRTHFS
ALX4 (Homo sapiens, UniProt Q9H161 200-286), sequence (Q9H161 200-286): as the sequence (Q9H161 200-286 Q225E) above, with E26Q counted along it
PROP1 (Homo sapiens, UniProt O75360 56-141, F88S), sequence (O75360 56-141 F88S): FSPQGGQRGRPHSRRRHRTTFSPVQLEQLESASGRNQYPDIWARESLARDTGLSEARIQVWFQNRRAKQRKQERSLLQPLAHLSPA
PROP1 (Homo sapiens, UniProt O75360 56-141, R99H), sequence (O75360 56-141 R99H): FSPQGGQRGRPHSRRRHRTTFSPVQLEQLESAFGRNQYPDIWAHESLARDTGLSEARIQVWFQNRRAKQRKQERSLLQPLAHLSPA
HOXC9 (Homo sapiens, UniProt P31274 178-260, R222W), sequence (P31274 178-260 R222W): as the sequence (P31274 178-260 R193K) above, with K16R, R45W counted along it

ATTCATTA
binding signal (HOXB4 [1]): 13.1 upbm affinity estimate (log intensity, higher = more binding, comparable within an allelic series) | binding signal (HOXA4 [2]): 10.5 upbm affinity estimate (log intensity, higher = more binding, comparable within an allelic series) | binding signal (HOXA4 [3]): 12.1 upbm affinity estimate (log intensity, higher = more binding, comparable within an allelic series) | binding signal (HOXB4 [4]): 13.7 upbm affinity estimate (log intensity, higher = more binding, comparable within an allelic series) | binding signal (HOXA4 [5]): 13.7 upbm affinity estimate (log intensity, higher = more binding, comparable within an allelic series) | binding signal (HOXA4 [6]): 11.6 upbm affinity estimate (log intensity, higher = more binding, comparable within an allelic series)

TATTTAAA
binding signal (HOXB4 [1]): 11.2 upbm affinity estimate (log intensity, higher = more binding, comparable within an allelic series) | binding signal (HOXA4 [2]): 10.5 upbm affinity estimate (log intensity, higher = more binding, comparable within an allelic series) | binding signal (HOXB4 [4]): 11.2 upbm affinity estimate (log intensity, higher = more binding, comparable within an allelic series) | binding signal (HOXA4 [5]): 12 upbm affinity estimate (log intensity, higher = more binding, comparable within an allelic series)

TAATGATA
binding signal (HOXB4 [1]): 13.4 upbm affinity estimate (log intensity, higher = more binding, comparable within an allelic series) | binding signal (HOXA4 [2]): 10.5 upbm affinity estimate (log intensity, higher = more binding, comparable within an allelic series) | binding signal (HOXB6 [7]): 10 upbm affinity estimate (log intensity, higher = more binding, comparable within an allelic series) | binding signal (HOXA2 [8]): 12.2 upbm affinity estimate (log intensity, higher = more binding, comparable within an allelic series) | binding signal (HOXA4 [3]): 12.2 upbm affinity estimate (log intensity, higher = more binding, comparable within an allelic series) | binding signal (HOXB4 [4]): 14.1 upbm affinity estimate (log intensity, higher = more binding, comparable within an allelic series) | binding signal (HOXA2 [9]): 13.2 upbm affinity estimate (log intensity, higher = more binding, comparable within an allelic series) | binding signal (HOXA4 [5]): 13.9 upbm affinity estimate (log intensity, higher = more binding, comparable within an allelic series) | binding signal (PROP1 [10]): 9.99 upbm affinity estimate (log intensity, higher = more binding, comparable within an allelic series) | binding signal (PROP1 [11]): 9.25 upbm affinity estimate (log intensity, higher = more binding, comparable within an allelic series) | binding signal (VAX1 [12]): 12.7 upbm affinity estimate (log intensity, higher = more binding, comparable within an allelic series) | binding signal (PROP1 [13]): 7.61 upbm affinity estimate (log intensity, higher = more binding, comparable within an allelic series) | binding signal (VAX1 [14]): 12.5 upbm affinity estimate (log intensity, higher = more binding, comparable within an allelic series) | binding signal (HOXA2 [15]): 11 upbm affinity estimate (log intensity, higher = more binding, comparable within an allelic series) | binding signal (HOXA4 [6]): 11.6 upbm affinity estimate (log intensity, higher = more binding, comparable within an allelic series) | binding signal (HOXA2 [16]): 12.3 upbm affinity estimate (log intensity, higher = more binding, comparable within an allelic series) | binding signal (VAX1 [17]): 12.3 upbm affinity estimate (log intensity, higher = more binding, comparable within an allelic series)

CGCCGAAG
binding signal (HOXB4 [1]): 7.84 upbm affinity estimate (log intensity, higher = more binding, comparable within an allelic series) | binding signal (HOXC9 [18]): 9.52 upbm affinity estimate (log intensity, higher = more binding, comparable within an allelic series) | binding signal (HOXB6 [7]): 9.07 upbm affinity estimate (log intensity, higher = more binding, comparable within an allelic series) | binding signal (HOXB4 [4]): 7.65 upbm affinity estimate (log intensity, higher = more binding, comparable within an allelic series) | binding signal (HOXC9 [19]): 9.6 upbm affinity estimate (log intensity, higher = more binding, comparable within an allelic series) | binding signal (HOXC9 [20]): 9.42 upbm affinity estimate (log intensity, higher = more binding, comparable within an allelic series) | binding signal (HOXC9 [21]): 9.77 upbm affinity estimate (log intensity, higher = more binding, comparable within an allelic series) | binding signal (HOXB6 [22]): 9.15 upbm affinity estimate (log intensity, higher = more binding, comparable within an allelic series)

GGTAATGA
binding signal (HOXB4 [1]): 12.9 upbm affinity estimate (log intensity, higher = more binding, comparable within an allelic series) | binding signal (HOXA4 [2]): 10.4 upbm affinity estimate (log intensity, higher = more binding, comparable within an allelic series) | binding signal (HOXA2 [8]): 12.1 upbm affinity estimate (log intensity, higher = more binding, comparable within an allelic series) | binding signal (HOXA4 [3]): 11.9 upbm affinity estimate (log intensity, higher = more binding, comparable within an allelic series) | binding signal (HOXB4 [4]): 13.6 upbm affinity estimate (log intensity, higher = more binding, comparable within an allelic series) | binding signal (HOXA2 [9]): 13 upbm affinity estimate (log intensity, higher = more binding, comparable within an allelic series) | binding signal (HOXA4 [5]): 13.5 upbm affinity estimate (log intensity, higher = more binding, comparable within an allelic series) | binding signal (VAX1 [12]): 12.8 upbm affinity estimate (log intensity, higher = more binding, comparable within an allelic series) | binding signal (VAX1 [14]): 12.6 upbm affinity estimate (log intensity, higher = more binding, comparable within an allelic series) | binding signal (HOXA2 [15]): 10.8 upbm affinity estimate (log intensity, higher = more binding, comparable within an allelic series) | binding signal (HOXA4 [6]): 11.2 upbm affinity estimate (log intensity, higher = more binding, comparable within an allelic series) | binding signal (HOXA2 [16]): 12.1 upbm affinity estimate (log intensity, higher = more binding, comparable within an allelic series) | binding signal (VAX1 [17]): 12.5 upbm affinity estimate (log intensity, higher = more binding, comparable within an allelic series)

ATTTGAAC
binding signal (HOXB4 [1]): 9.93 upbm affinity estimate (log intensity, higher = more binding, comparable within an allelic series) | binding signal (HOXC9 [18]): 10.9 upbm affinity estimate (log intensity, higher = more binding, comparable within an allelic series) | binding signal (HOXB4 [4]): 9.93 upbm affinity estimate (log intensity, higher = more binding, comparable within an allelic series) | binding signal (HOXC9 [19]): 10.8 upbm affinity estimate (log intensity, higher = more binding, comparable within an allelic series) | binding signal (HOXC9 [20]): 11 upbm affinity estimate (log intensity, higher = more binding, comparable within an allelic series)

GATAATGA
binding signal (HOXB4 [1]): 13.1 upbm affinity estimate (log intensity, higher = more binding, comparable within an allelic series) | binding signal (HOXA4 [2]): 10.7 upbm affinity estimate (log intensity, higher = more binding, comparable within an allelic series) | binding signal (ALX4 [23]): 12.7 upbm affinity estimate (log intensity, higher = more binding, comparable within an allelic series) | binding signal (PAX4 [24]): 11.2 upbm affinity estimate (log intensity, higher = more binding, comparable within an allelic series) | binding signal (PAX4 [25]): 11.4 upbm affinity estimate (log intensity, higher = more binding, comparable within an allelic series) | binding signal (ALX4 [26]): 11.2 upbm affinity estimate (log intensity, higher = more binding, comparable within an allelic series) | binding signal (HOXA2 [8]): 12.6 upbm affinity estimate (log intensity, higher = more binding, comparable within an allelic series) | binding signal (HOXA4 [3]): 12.3 upbm affinity estimate (log intensity, higher = more binding, comparable within an allelic series) | binding signal (HOXB4 [4]): 13.7 upbm affinity estimate (log intensity, higher = more binding, comparable within an allelic series) | binding signal (PAX4 [27]): 11.2 upbm affinity estimate (log intensity, higher = more binding, comparable within an allelic series) | binding signal (HOXA2 [9]): 13.3 upbm affinity estimate (log intensity, higher = more binding, comparable within an allelic series) | binding signal (PAX4 [28]): 10.3 upbm affinity estimate (log intensity, higher = more binding, comparable within an allelic series) | binding signal (HOXA4 [5]): 13.9 upbm affinity estimate (log intensity, higher = more binding, comparable within an allelic series) | binding signal (VAX1 [12]): 12.9 upbm affinity estimate (log intensity, higher = more binding, comparable within an allelic series) | binding signal (VAX1 [14]): 12.7 upbm affinity estimate (log intensity, higher = more binding, comparable within an allelic series) | binding signal (PAX4 [29]): 10.6 upbm affinity estimate (log intensity, higher = more binding, comparable within an allelic series) | binding signal (HOXA2 [15]): 10.9 upbm affinity estimate (log intensity, higher = more binding, comparable within an allelic series) | binding signal (HOXA4 [6]): 11.6 upbm affinity estimate (log intensity, higher = more binding, comparable within an allelic series) | binding signal (HOXA2 [16]): 12.3 upbm affinity estimate (log intensity, higher = more binding, comparable within an allelic series) | binding signal (VAX1 [17]): 12.5 upbm affinity estimate (log intensity, higher = more binding, comparable within an allelic series)
